In all, about 220,000 compounds went through this assay and about 2,000 (0.91%) were called active. About 2% were inconclusive and are not listed. These entries were drawn from the full list. Potency and affinity values are given separately. Values without a mark were called inactive. Cut-off read from the data, not from the text of the source: inconclusive = inhibition above about 80% without an active follow-up result; inactive = below that; test concentration not stated here.
Test: M. tuberculosis H37Rv growth inhibitors, H37Rv strain (AID 1626);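 note: bacteria incubated seven days before Alamar blue readout; 0% = bacteria only wells and 100% = bacteria with antibiotic wells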
Details: hits give high values, concentration not given here
For `Cc1ccc(-c2nc(C=Nc3cccc(C)c3)c(O)o2)cc1`, the inhibition was 1.48%.
With `CCn1c(SCC(=O)Nc2cc(C)on2)nnc1-c1c[nH]c2ccccc12` the inhibition was -1%.
`CSc1ccccc1NC(=O)COC(=O)c1ccccc1Cc1ccccc1` showed an inhibition of 7.08%.
`N#CC1=C2N=C(N)c3ccccc3N2C2=C(C(=O)CCC2)C1c1ccc(Cl)cc1` (centres undefined) showed an inhibition of -9.07%.
`Cc1ccc(C(=O)Nc2ccc(N3CCN(S(C)(=O)=O)CC3)cc2)cc1C` showed an inhibition of -8.49%.
`C=CCOc1ccc(/C=C2\C(=N)N3N=C(S(=O)(=O)CC)SC3=NC2=O)cc1OC` showed an inhibition of -2.08%.
`O=C(c1ccco1)N1CCN(CCCCN2C(=O)c3ccccc3C2=O)CC1` showed an inhibition of -5.13%.
With `CC1CN(C(=O)c2cc(F)c(F)cc2Cl)CC(C)O1` (centres undefined) the inhibition was -4.24%.
Compound `Fc1ccc(C(OCCN2CCCC2)c2ccc(Br)cc2)cc1` (centres undefined) has an inhibition of 11.1%.
For `Clc1ccccc1CN1CCN(CCCc2ccccc2)CC1`, the inhibition was 6.37%.
`Fc1ccc(C(OCCN2CCCC2)c2ccc(F)cc2)cc1` showed an inhibition of 3.27%.
`c1ccc(C(OCCN2CCNCC2)c2ccccc2)cc1` showed an inhibition of -7.41%.
Compound `COc1ccc(C(C)=O)cc1COC(=O)C(CO)NS(=O)(=O)c1ccc(Br)cc1` (centres undefined) has an inhibition of 7.85%.
Compound `Cc1ccc(C(=O)N2CCN(c3cc4c(cc3[N+](=O)[O-])n(C)c(=O)n4C)CC2)cc1` has an inhibition of -9.29%.
Compound `CC(C)Sc1nc2c(c(=O)[nH]c(=O)n2C)n1Cc1ccc(Cl)cc1` has an inhibition of 11.2%.
Work on `O=c1c2ccccc2c(-c2ccccc2)nn1-c1ccccc1` yielded an inhibition of 8.6%.
Work on `CC(C)NC(=O)C(=O)NC1CCCCCC1` yielded an inhibition of -2.43%.
Work on `O=[N+]([O-])c1ccc(N/N=C/c2cn(-c3ccccc3)nc2-c2ccccc2)cc1` yielded an inhibition of 30.5%.
For `COc1ccc(/C=N/NC(=O)c2c([N+](=O)[O-])c(C)nn2C)cc1`, the inhibition was 1.88%.
With `CS(=O)(=O)c1ccc2nc(NC(=O)c3ccc(NS(=O)(=O)c4cccc([N+](=O)[O-])c4)cc3)sc2c1` the inhibition was 34.8%.
In the case of `CC(=NCC1CCCO1)c1c(O)n(-c2ccccc2C)c(=O)[nH]c1=O` (centres undefined), the inhibition is reported as -6.91%.
`N=c1c(C(=O)NCc2ccco2)cc2c(=O)n3ccccc3nc2n1CCc1ccccc1` showed an inhibition of -6.57%.
`CCOCCCn1c(=N)c(C(=O)NCc2ccc3c(c2)OCO3)cc2c(=O)n3cccc(C)c3nc21` showed an inhibition of 26.6%.
`CCCn1c(=N)c(C(=O)NCC2CCCO2)cc2c(=O)n3cccc(C)c3nc21` (centres undefined) showed an inhibition of -1.86%.
In the case of `CCNC(=O)c1cc2c(=O)n3cccc(C)c3nc2n(CCc2ccccc2)c1=N`, the inhibition is reported as -3.98%.
For `COc1ccc(N2CCN(C(=O)CCCCCn3c(=O)[nH]c4ccsc4c3=O)CC2)cc1`, the inhibition was 0.96%.
With `CS(=O)(=O)N1Cc2ccccc2CC1C(=O)Nc1ccccc1C(N)=O` (centres undefined) the inhibition was 0.87%.
In the case of `CCc1ccc(N2Cc3ccccc3C2)cc1`, the inhibition is reported as 14.3%.
Work on `CN(C)CCNC(=O)/C=N/O` yielded an inhibition of -1.95%.
Compound `O=C(NC1CCCCCC1)c1ccccc1-c1ccccc1` has an inhibition of 36%.
`O=C(NC1CCCCC1)c1ccccc1-c1ccccc1` gave an inhibition of 0.73%.
`COc1cc(/C=N/NC(=O)CCc2n[nH]c(=O)[nH]c2=O)cc(OC)c1OC` gave an inhibition of -3.85%.
Work on `CCCCN1C(=O)CC(Sc2ncccc2C(=O)O)C1=O` (centres undefined) yielded an inhibition of 3.02%.
In the case of `Cc1cc(N2C(=O)C3CCCN3C2c2cccc(Cl)c2)no1` (centres undefined), the inhibition is reported as -8.92%.
`Cc1ccc(NC(=O)COc2ccccc2[N+](=O)[O-])nc1` gave an inhibition of 0.84%.
With `CN(C(=O)COc1ccccc1)c1nc(-c2ccc(F)cc2)cs1` the inhibition was -0.64%.
For `Cc1ccc(C(=O)N(CC#N)CC#N)cc1C`, the inhibition was 0.74%.
In the case of `N#CCCN(C(=O)CCl)c1cccc(Cl)c1`, the inhibition is reported as 32.5%.
`Cc1cccc(-c2noc(CCCOc3ccc(Cl)cc3Cl)n2)c1` showed an inhibition of -7.47%.
For `Clc1ccc(C2=Nc3cc(Cl)ccc3OC2)cc1`, the inhibition was -4.24%.
Compound `Cc1ccc2c(c1)N=C(c1ccc(F)cc1)CO2` has an inhibition of -1.59%.
In the case of `COCC(COCCCNC(=O)Nc1ccc(Br)cc1)OC` (centres undefined), the inhibition is reported as 2.27%.
For `CCOC(=O)c1sc(C)c2c1NC1(CCCCC1)NC2=O`, the inhibition was 2.89%.
`O=C(NCc1cccnc1)c1ccccc1CCc1ccccc1` showed an inhibition of 5.46%.
`C=CCSc1nnc(-c2cccnc2)o1` gave an inhibition of -5.82%.
Work on `CSc1nnc(-c2ccc([N+](=O)[O-])cc2)o1` yielded an inhibition of 34%.
In the case of `NC(=O)CSc1nnc(-c2ccc([N+](=O)[O-])cc2)o1`, the inhibition is reported as -3.14%.
`Cc1ccc(S(=O)(=O)Nc2ccc(-c3nnc(SCc4ccccc4Cl)o3)cc2)cc1` gave an inhibition of 0.5%.
Compound `CCOC(=O)CSc1ncc(-c2ccc([N+](=O)[O-])cc2)[nH]1` has an inhibition of 47.4%.
In the case of `Cc1ccc(CSc2nnc(-c3ccc(NS(=O)(=O)c4ccccc4)cc3)o2)cc1`, the inhibition is reported as 11.7%.
`COC(=O)CSc1nnc(-c2ccncc2)o1` gave an inhibition of -2.74%.
Compound `N#CCSc1nnc(-c2sc3ccccc3c2Cl)o1` has an inhibition of 11.6%.
Work on `COC(=O)c1cc(NS(=O)(=O)c2ccc(C)c3ccccc23)ccc1N1CCOCC1` yielded an inhibition of -0.65%.
In the case of `O=C1CC(N2CCC(O)CC2)C(=O)N1c1ccc(Br)cc1` (centres undefined), the inhibition is reported as -5.77%.
Compound `O=C(CC1(O)C(=O)N(CCc2ccccc2)c2ccccc21)c1ccccn1` (centres undefined) has an inhibition of -2.54%.
With `CC(=O)c1c(C)[nH]c(C(=O)OCC(=O)N2c3ccccc3NC(=O)C2(C)C)c1C` the inhibition was 1.01%.
For `COC(=O)CSc1nnc(-c2ccc(S(=O)(=O)NCc3cccs3)cc2)o1`, the inhibition was 62.9%.
`CCS(=O)(=O)Nc1ccc(-c2nnc(SCC(=O)OC)o2)cc1` showed an inhibition of 6.98%.
`COC(=O)COc1cc(Cl)c(C=O)cc1OC` gave an inhibition of 4.35%.
Compound `COC(=O)COc1ccccc1/C=C1/NC(=O)NC1=O` has an inhibition of -6.93%.
Compound `OC1CN=C2CCCc3c2n(c2ccc(Cl)cc32)C1` (centres undefined) has an inhibition of -8.27%.
With `CCN1CCn2c3c(c4cc(C)ccc42)CCCC31` (centres undefined) the inhibition was 3.23%.
`COc1ccc2c(c1)c1c3n2CCN(C)C3=NCC1` showed an inhibition of -9.72%.
For `Cc1ccc2c(c1)c1c(n2C)C(=O)CCC1`, the inhibition was -12.1%.

Reference: PubChem BioAssay AID1626 (SRMLSC, 2009)
